Where a name gives a salt, the structure may show the parent alone. A value given as a limit tells only on which side of the number the result lay.

The test system of this assay is thyroid hormone receptor (endogenous TRα and TRβ). Also on record: species or system GH3-TRE-Luc (rat pituitary); GH3-TRE-Luc luciferase reporter, antagonist mode against 1 nM T3, loss of signal, qHTS. Conditions: read-out: Average AC50 (uM) GH3-TRE-Antag, antagonist mode, 1 nM T3, no GH3 cytotoxicity hit.
As to `CCCCCCC(=O)O[C@H]1CC[C@H]2[C@@H]3CCc4cc(O)ccc4[C@H]3CC[C@]12C` [Estradiol enanthate], the AC50 – broadly, the concentration giving half of the maximal activity seen – came to 18.9 µM.

As to `C[C@]12CC[C@H](O)CC1=CC[C@@H]1[C@@H]2CC[C@]2(C)C(=O)CC[C@@H]12` [Dehydroepiandrosterone], the AC50 was greater than 50 µM.

Take `CCO[Si](C)(CCCOCC1CO1)OCC` (stereo not shown) [Diethoxy(methyl)[3-(oxiran-2-ylmethoxy)propyl]silane]: the AC50 is 62.6 µM.

For the compound `Cc1ccc(C(=O)C(C)CN2CCCCC2)cc1` (stereo not shown) [Tolperisone hydrochloride], the AC50 was greater than 50 µM.

As to `CO[C@@H]1[C@H](OC(=O)/C=C/C=C/C=C/C=C/C(=O)O)CC[C@]2(CO2)[C@H]1[C@@]1(C)O[C@@H]1CC=C(C)C` [Fumagillin], the AC50 worked out at 0.0177 µM.

Take `C[C@]12CC[C@@H]3c4ccc(O)cc4CC[C@H]3[C@@H]1CCC2=O` [Estrone]: the AC50 came out at 0.0388 µM.

For the compound `O=C(Nc1ccccc1)c1ccccc1O` [Salicylanilide], the AC50 amounted to 48.9 µM.

For `Oc1cc(Cl)cc(Cl)c1Cl` [2,3,5-Trichlorophenol], the AC50 came to 57 µM.

As for `CNCc1ccc(NC(=O)c2c[nH]c3c2C(=O)CCC3)cc1` [CP-409092], the AC50 worked out at 84.3 µM.

Consider `O=C(O)c1ccccc1Nc1cccc(C(F)(F)F)c1` [Flufenamic acid], for which the AC50 was found to be 29.6 µM.

Take `COc1ccc2[nH]c([S+]([O-])Cc3ncc(C)c(OC)c3C)nc2c1` (stereo not shown) [Omeprazole]: the AC50 was greater than 50 µM.

For `Cc1c(OCC(F)(F)F)ccnc1C[S+]([O-])c1nc2ccccc2[nH]1` (stereo not shown) [Lansoprazole], the AC50 was greater than 50 µM.

As to `COc1ccc2nc(NC(=O)Nc3ccccc3)sc2c1` [Frentizole], the AC50 was determined as 11.4 µM.
